Sampled rows, rich in hits. Any-hit rate of the full collection: about 4.1%.
NALP3 yeast inh: blocks the NALP3 inflammasome reconstituted in yeast; actives 0.39% (n = 330,000); Yeast reconstituted NLRP3/ASC/caspase-1, beta-gal luminescence, 24 h; inhibition, % at 10 µM;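 active = inhibition of 50% or more; inactive = inhibition below 50%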;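 note: plate controls were induced DMSO wells for no effect and uninduced yeast grown without galactose for full effect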
PfHsp90 set2: reduces growth (ATP signal) of yeast expressing P. falciparum Hsp90 | S. cerevisiae expressing PfHsp90, BacTiter-Glo ATP, 48 h; yeast lacking PDR1 and PDR3 efflux regulators | inhibition, % at 9.4 µM | actives 0.32% (n = 310,000) | AID 504621;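 active = every replicate shows inhibition above about 80%, whatever the replicate mean, limit read from the data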;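 note: 0% = DMSO neutral controls and 100% = 20 µM radicicol positive controls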
NALP1 inh: blocks the NALP1 inflammasome reconstituted in yeast; S. cerevisiae NALP1/ASC/caspase-1 growth, X-gal OD620, 72 h; inhibition, % at 10 µM; actives 0.61% (n = 280,000); in the data active = inhibition mostly above about 24%, no sharp cut-off; inactive = mostly below about 32%
tim10-1 inh: growth inhibitors of tim10-1 mutant yeast. S. cerevisiae tim10-1 ts strain growth, BacTiter-Glo, 24 h. inhibition, % at 20 µM. actives 2.2% (n = 330,000). AID 463190;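 active = inhibition of at least 40%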;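 note: mutant grown at 25 °C; 0% = DMSO wells with yeast and 100% = wells holding no yeast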
tim23-1 inh: inhibits growth of tim23-1 mutant yeast. actives 1.3% (n = 330,000). S. cerevisiae tim23-1 growth, BacTiter-Glo luminescence, 24 h. AID 463212. inhibition, % at 20 µM;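 active = growth inhibition of the mutant yeast at or above 50%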;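 note: temperature-sensitive mutant grown at 25 °C; plate controls were DMSO-treated mutant yeast for no effect and medium wells lacking yeast for full effect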
TIM10 inh: inhibits growth of TIM10 yeast strain | S. cerevisiae TIM10 strain growth, BacTiter-Glo luminescence, 24 h | inhibition, % at 10 µM | actives 1.4% (n = 330,000);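 active = inhibition of 40% or more at the single tested concentration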;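 note: wild-type TIM10 isogenic control strain grown at permissive 25 °C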
tim10-1 confirm: confirmation of tim10-1 mutant yeast growth inhibitors. inhibition, % at 20 µM. actives 56% (n = 7,400). shares compounds with tim10-1 inh. AID 463213. S. cerevisiae tim10-1 ts strain growth, BacTiter-Glo, 24 h;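 active = inhibition of yeast growth at or above a set limit in either of two repeat tests at 20 µM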;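 note: tim10-1 mutant grown at permissive 25 °C to find synthetic lethal compounds; 0% = DMSO yeast wells and 100% = medium wells without yeast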
TIM10 conf: confirmation of TIM10 yeast growth inhibitors. shares compounds with TIM10 inh. S. cerevisiae tim10 strain growth, BacTiter-Glo luminescence, 24 h. inhibition, % at 10 µM. actives 63% (n = 4,600). AID 463215;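 active = inhibition of yeast growth at or above a set limit in either of two replicates at 10 µM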;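 note: this counterscreen used the strain with wild-type TIM10; 0% = yeast with DMSO and 100% = medium wells lacking yeast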
tim23-1 confirm: tim23-1 yeast growth inhibition, confirmed; actives 83% (n = 4,400); S. cerevisiae tim23-1 growth, BacTiter-Glo luminescence, 24 h; AID 463218; shares compounds with tim23-1 inh; inhibition, % at 20 µM;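 active = inhibition above about 39% in either of two replicate wells at 20 µM, limit read from the data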;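 note: temperature-sensitive tim23-1 mutant grown at 25 °C; 0% = DMSO wells with yeast and 100% = medium wells without yeast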
* marks the source's active call; other numbers are inactive results.

Nn1c(-c2ccc(F)cc2)nc2ccccc2c1=O was read as NALP3 yeast inh 3, PfHsp90 set2 -13, NALP1 inh -5, tim10-1 inh 15, tim23-1 inh 15 and TIM10 inh 9.
N#C/C(=C\c1c(Cl)cccc1Cl)c1nc2ccccc2[nH]1 was read as NALP3 yeast inh 5, PfHsp90 set2 -12, NALP1 inh 19, tim10-1 inh 63*, tim23-1 inh 61*, TIM10 inh 48*, tim10-1 confirm 53*, TIM10 conf 52* and tim23-1 confirm 73*.
For CCOc1ccc2c(c1)-c1c(ssc1=S)C(C)(C)N2 the results were NALP3 yeast inh 35, PfHsp90 set2 -5, NALP1 inh 13, tim10-1 inh 48*, tim23-1 inh 52*, TIM10 inh 37, tim10-1 confirm 40* and tim23-1 confirm 56*.
Screening O=C(Cn1cc([N+](=O)[O-])ccc1=O)NCC1COc2ccccc2O1 (centres undefined) returned NALP3 yeast inh 14, tim10-1 inh -16, tim23-1 inh -13 and TIM10 inh 5.
Screening N#C/C(=C\c1cc2c(cc1Br)OCO2)C(=O)NCC1CCCO1 (centres undefined) returned NALP3 yeast inh 22, PfHsp90 set2 -5, NALP1 inh 27, tim10-1 inh 67*, tim23-1 inh 87*, TIM10 inh 65*, tim10-1 confirm 67*, TIM10 conf 72* and tim23-1 confirm 78*.
`O=C1CCN(Cc2ccccc2)S(=O)(=O)c2c(F)cc(F)cc21` gave NALP3 yeast inh 14, PfHsp90 set2 17, tim10-1 inh 6, tim23-1 inh 18 and TIM10 inh 4.
`CC(=O)Nc1ccc(S(=O)(=O)N2CCSC2c2ccco2)cc1` (centres undefined) gave NALP3 yeast inh -6, NALP1 inh 14, tim10-1 inh 12, tim23-1 inh 7 and TIM10 inh 13.
`C=C(C)c1cccc(C(C)(C)NC(=O)Nc2ccc(OC)nc2)c1` gave NALP3 yeast inh 11, PfHsp90 set2 -88, NALP1 inh 20, tim10-1 inh 23, tim23-1 inh 29 and TIM10 inh 23.
Screening COC(=O)c1ccccc1NC(=O)C1CCCC1 returned NALP3 yeast inh -9, PfHsp90 set2 14, NALP1 inh -15, tim10-1 inh 27, tim23-1 inh 8 and TIM10 inh 5.
For O=C(Oc1ccc(Br)cc1C(=O)/C=C/c1ccccc1F)c1ccco1 the results were NALP3 yeast inh -11, PfHsp90 set2 -141, tim10-1 inh 41*, tim23-1 inh 60*, TIM10 inh 70*, tim10-1 confirm 40*, TIM10 conf 62* and tim23-1 confirm 43*.
COc1ccc2nc3oc(C(=O)N4CC(C)CC(C)C4)cc3cc2c1 (centres undefined) was read as NALP3 yeast inh 19, PfHsp90 set2 -14, NALP1 inh 1, tim10-1 inh 59*, tim23-1 inh 54*, TIM10 inh 15, tim10-1 confirm 5 and tim23-1 confirm 41*.
`C=CCNC(=O)/C(C#N)=C/c1c(C)nn(-c2ccccc2)c1Cl` gave NALP3 yeast inh 34, PfHsp90 set2 -15, NALP1 inh 62, tim10-1 inh 71*, tim23-1 inh 72*, TIM10 inh 67*, tim10-1 confirm 76*, TIM10 conf 65* and tim23-1 confirm 72*.
For CC(C)Oc1ccc(S(=O)(=O)N2CCOCC2)cc1NC(=O)Cc1cccs1 the results were NALP3 yeast inh 9, PfHsp90 set2 0, tim10-1 inh 4, tim23-1 inh -2 and TIM10 inh -2.
O=C(O)c1ccccc1NSc1ccccc1[N+](=O)[O-] was read as NALP3 yeast inh 5, PfHsp90 set2 -44, NALP1 inh 17, tim10-1 inh 27, tim23-1 inh 11 and TIM10 inh 20.
O=[N+]([O-])c1cncc([N+](=O)[O-])c1Nc1ccccc1Cl was read as NALP3 yeast inh -11, PfHsp90 set2 -9, NALP1 inh -2, tim10-1 inh 51*, tim23-1 inh 57*, TIM10 inh 4, tim10-1 confirm 43* and tim23-1 confirm 69*.
For C=CCOc1c(Br)cc(/C=C2/C(=O)ON=C2C)cc1OC the results were NALP3 yeast inh 16, PfHsp90 set2 -27, NALP1 inh 6, tim10-1 inh 23, tim23-1 inh -5 and TIM10 inh -5.
Screening O=C(N/N=C\c1ccc([N+](=O)[O-])o1)C1COc2ccccc2O1 (centres undefined) returned NALP3 yeast inh 16, PfHsp90 set2 -25, NALP1 inh -10, tim10-1 inh 57*, tim23-1 inh 57*, TIM10 inh 31, tim10-1 confirm 49* and tim23-1 confirm 42*.
`Oc1ccc(Br)cc1/C=N/n1c(-c2ccccc2)n[nH]c1=S` gave NALP3 yeast inh 10, PfHsp90 set2 -10, NALP1 inh -2, tim10-1 inh 46*, tim23-1 inh 57*, TIM10 inh 22, tim10-1 confirm 41* and tim23-1 confirm 59*.
Screening Cc1cccc2c1NC(=O)/C2=C\C(=O)c1cccs1 returned NALP3 yeast inh 43, PfHsp90 set2 -28, NALP1 inh 3, tim10-1 inh 83*, tim23-1 inh 81*, TIM10 inh 82*, tim10-1 confirm 87*, TIM10 conf 88* and tim23-1 confirm 77*.
`Cc1ccc(Nc2ncccc2C(=O)O)cc1C` gave NALP3 yeast inh 6, PfHsp90 set2 4, NALP1 inh 19, tim10-1 inh -8, tim23-1 inh -12 and TIM10 inh 2.
O=C(Nc1ccc(C(F)(F)F)cc1)c1ccccc1 was read as NALP3 yeast inh 23, PfHsp90 set2 8, tim10-1 inh 4, tim23-1 inh -1 and TIM10 inh 11.
For Oc1ccccc1N=Cc1c(O)ccc2oc3c(c12)CCCC3 the results were NALP3 yeast inh 29, PfHsp90 set2 -55, NALP1 inh 2, tim10-1 inh 47*, tim23-1 inh 52*, TIM10 inh 38, tim10-1 confirm 55* and tim23-1 confirm 73*.
CCOC(=O)CN(C(=O)c1snc(C(N)=O)c1N)C(C(=O)NC1CCCCC1)c1ccc(F)cc1 (centres undefined) was read as NALP3 yeast inh 10, PfHsp90 set2 8, NALP1 inh 0, tim10-1 inh 15, tim23-1 inh 11 and TIM10 inh 11.
Screening CCCCS(=O)(=O)N1CCCC(C(=O)NCC2CCCO2)C1 (centres undefined) returned NALP3 yeast inh 16, PfHsp90 set2 1, NALP1 inh 20, tim10-1 inh -7, tim23-1 inh -18 and TIM10 inh -4.

Compound activity from PubChem BioAssay.
